An excerpt weighted towards active compounds, which were near 2.2% of everything screened.
Ba/F3 V617F tox: reduced viability of JAK2V617F-dependent Ba/F3 cells, primary screen, JAK2V617F inhibitor project, cell-based, Ba/F3 EpoR-JAK2V617F, luminescence | ATP luminescence | inhibition, % at 5.6 µM | 220,000 compounds, 1.1% hits | AID 1446, 2008;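 active = inhibition above the campaign mean plus 3 SD over all tested compounds, cut at about 24% in these data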;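 note: cytokine-independent growth of Ba/F3 cells driven by EpoR plus mutant JAK2; 0% = DMSO-treated cells and 100% = JAK inhibitor I control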
IEC-6 tox: cytotoxicity in IEC-6 intestinal epithelial cells, primary screen, cytotoxicity control for KLF5 inhibitor project, cell-based, luminescence | AID 1825, 2009 | IEC-6 cytotoxicity, luminescence viability | inhibition, % at 5 µM | 290,000 compounds, 0.78% hits;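 note: 0% = plate median of test compound wells and 100% = cytotoxic reference compound wells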
KLF5 inh: KLF5 expression inhibitors, primary screen, DLD-1 cells, luminescence | AID 1700, 2009 | inhibition, % at 5 µM | 290,000 compounds, 0.23% hits | DLD-1 KLF5 promoter-luciferase reporter;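 active = inhibition above a per-plate limit of that plate's mean compound inhibition plus 3 SD, cut at about 60% in these data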;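 note: 0% = DMSO wells and 100% = LY294002 at 200 µM; higher means less KLF5 promoter-driven luciferase light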
APP 5UTR inh: inhibitors of APP translation via 5'UTR reporter, primary screen, APP 5'UTR luciferase, SH-SY5Y cells; SH-SY5Y APP 5'UTR-luciferase reporter, luminescence; inhibition, % at 2 µM; 190,000 compounds, 0.82% hits; AID 1285, 2008;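 active = inhibition above a set limit, derived from the sample mean plus 3 SD, cut at about 45% in these data; inconclusive = one replicate passes the limit while the other fails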
BaF3 tox: parental Ba/F3 cell viability inhibition, counter-screen for JAK2V617F inhibitor project, murine pro-B, CellTiter-Glo luminescence | CellTiter-Glo ATP luminescence | inhibition, % at 5.6 µM | 220,000 compounds, 1.1% hits | AID 1486, 2009;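 active = inhibition above a per-campaign cutoff, the mean inhibition of all tested compounds plus 3 SD, cut at about 27% in these data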;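 note: 0% = DMSO wells and 100% = JAK Inhibitor I control wells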
aSyn UTR inh: MLPCN primary screen, SNCA 5' untranslated region. 300,000 compounds, 0.82% hits. alpha-synuclein 5'UTR reporter, inhibitor activity. inhibition, % (tested at 7.5 µM); in the data active = inhibition above about 60%; inconclusive = no clear call, values can overlap the other calls;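 note: H4 neuroglioblastoma cells stably carrying SNCA 5'UTR luciferase fusion; 0% = DMSO wells and 100% = positive control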
IEC-6 cytotox cf: cytotoxic compounds in IEC-6 epithelial cells, confirmation, cytotoxicity control, cell-based, luminescence; shares compounds with IEC-6 tox; IEC-6 rat intestinal epithelial viability; inhibition, % at 5 µM; 1,900 compounds, 63% hits;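 note: 0% = vehicle and 100% = reference cytotoxic drug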
An asterisk follows results filed as active; ? = inconclusive; · = not tested or not shown. Cut-off read from the data, not from the text of the source, unless noted: active = inhibition above about 22%; inactive = the rest.

SMILES | Ba/F3 V617F tox | IEC-6 tox | KLF5 inh | APP 5UTR inh | BaF3 tox | aSyn UTR inh | IEC-6 cytotox cf
CC1(c2ccccc2)NC(=O)N(CC(=O)N2CCN(S(=O)(=O)c3cccc([N+](=O)[O-])c3)CC2)C1=O (stereo not given) | · | · | · | · | · | 1 | ·
O=C(CC1C(=O)NCCN1Cc1ccccn1)NCCc1ccccc1F (stereo not given) | · | 8 | 3 | · | · | -14 | ·
Cc1[nH]nc(Nc2ccc(Br)cc2)c1[N+](=O)[O-] | 1 | 35* | -137 | · | 5 | -164 | 18
c1ccc(-c2noc(-c3ccncc3)n2)nc1 | 33* | 29* | -66 | -104 | 34* | -62 | 25*
Cc1c(CNCCc2ccc(Cl)cc2)c(C(=O)O)c(C)n1-c1ccccc1 | · | 2 | -23 | · | · | 1 | ·
Cc1nc2ccccc2c(=O)n1/N=C/c1ccccc1 | -6 | 5 | -3 | -12 | -3 | -41 | ·
COc1ccc2[nH]c(C(O)(Cc3cccnc3)Cc3cccnc3)cc2c1 | -5 | 7 | -32 | -8 | 5 | -36 | ·
O=C(Nc1nc(=S)ss1)c1ccc(Cl)cc1Cl | 1 | -3 | -37 | -6 | 2 | -6 | ·
O=S(=O)(NCC(O)c1ccccc1)c1cc(Cl)sc1Cl (stereo not given) | · | -1 | -17 | · | · | 9 | ·
CC(=O)Nc1ccc(NC(=O)c2nc(S(=O)(=O)Cc3cccc(C)c3)ncc2Cl)cc1 | · | 36* | 34 | · | · | 44 | 16
O=C(Nc1cccnc1)c1ccc([N+](=O)[O-])o1 | · | 76* | -11 | · | · | -202 | 2
Nc1cccc(-c2nc3ccc(C(=O)c4ccccc4)cc3[nH]2)c1 | · | 72* | -4 | · | · | -276 | 60*
O=C(C[n+]1cccc(CO)c1)Nc1nc2ccccc2s1 | -4 | 1 | -6 | -3 | 4 | -38 | ·
Fc1ccc(NC(=S)N2CCOCC2)cc1Cl | 97* | 58* | 6 | -14 | 100* | 23 | 8
CCOC(=O)c1cc2c(ccn2C)n1Cc1cc(C)ccc1C | 0 | 46* | -17 | 20 | 9 | -2 | 25*
Cc1nnsc1S(=O)c1ccc(Br)cc1 (stereo not given) | · | -8 | -22 | · | · | -148 | ·
CCOC(=O)c1sc(NC(=O)CCc2ccccc2)nc1C | · | 54* | 46 | · | · | -146 | 22*
Cc1cc(C(=O)N2CCN(C/C=C/c3ccccc3)CC2)cs1 | 0 | 45* | 2 | -16 | 3 | 16 | -16
O=C(Nc1ccccc1N1CCOCC1)c1ccc([N+](=O)[O-])o1 | · | 9 | -10 | · | · | -45 | ·
CCOc1ccc(-c2cc(C(=O)N/N=C/c3cccnc3)c3ccccc3n2)cc1 | · | 66* | 5 | · | · | 16 | 45*
O=[N+]([O-])c1ccc2c(c1N1CCCCC1)=NC1(CCCCC1)[N+]=2[O-] | -5 | -7 | -21 | · | 0 | -32 | ·
Cc1cc(Cl)cc(C)c1OCCn1ccnc1 | · | 44* | 38 | · | · | 3 | 14
CCc1ccc(NC(=O)c2nc(S(=O)(=O)Cc3ccccc3)ncc2Cl)cc1 | · | 88* | 15 | · | · | 91* | 7
COc1ccc(C/C(C)=N\NC(=O)c2cn(C)c3ccccc23)cc1OC | 18 | 31* | 41 | · | 10 | 14 | -9
CNC(=S)N/N=C/c1c(C)c(C(=O)c2ccc(F)cc2)n2ccccc12 | · | 12 | -2 | · | · | 23 | ·
CCCCOC(=O)c1ccc(NC(C)=O)cc1 | 5 | 24* | -25 | -10 | 4 | -6 | 6
O=C(NCCOc1ccccc1F)c1cc([N+](=O)[O-])ccc1N1CCOCC1 | · | 49* | 43 | · | · | -36 | 41*
Cn1nc(C(=O)Nc2ccc(S(=O)(=O)Nc3ncccn3)cc2)ccc1=O | -2 | 2 | 3 | · | 1 | 2 | ·
C=CCn1c(SCC(=O)c2cccs2)nc2sc(C)c(C)c2c1=O | 6 | 68* | -12 | 11 | 7 | 40 | 46*

Assay outcomes from PubChem.
